Sampled rows, rich in hits. Any-hit rate of the full collection: about 3%.
MITF TRPM1 inh: inhibitors of MITF-dependent TRPM1 promoter reporter, primary screen, cell-based, SK-MEL-5, single point, luciferase | SK-MEL-5 TRPM1 promoter luciferase, 24 h | inhibition, % at 12.5 µM | 330,000 compounds, 0.83% hits;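 active = mean inhibition across replicates of 60% or more, whatever share of single replicates reaches that level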
KKLEB tox: cytotoxicity in KKLEB CF airway cells, primary screen, cytotoxicity control for CF NF-kB inhibitor project, cell-based, uHTS, fluorescence assay plates; KKLEB CF airway cells viability, ATPlite luminescence, overnight; active compounds read low; cells stimulated with P. aeruginosa culture filtrate; activity change (cytotoxicity), % at 5 µM; 360,000 compounds, 0.36% hits; AID 602141, 2011;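 active = corrected activity change at or below -50% at 5 µM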
HIF-2a inh: HIF-2a reporter inhibitors, primary screen, luminescence, 786-0 RCC cells. 360,000 compounds, 0.72% hits. 786-0 RCC cells HIF-2a reporter, luciferase luminescence, overnight. inhibition, % at 18.8 µM;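 active = inhibition of the luminescence signal of 40% or more relative to plate controls, in a single-dose primary screen at 18.75 µM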
ABHD5 PLIN5 PPI: ABHD5-PLIN5 interaction inhibitors, primary screen, cell lysate, split luciferase complementation, luminescence | Perilipin-5 (Homo sapiens) + 1-acylglycerol-3-phosphate O-acyltransferase ABHD5 (Homo … | Split G. princeps luciferase complementation, 4 h | inhibition, % at 4 µM | 360,000 compounds, 0.78% hits;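 active = inhibition above the mean inhibition across every tested compound plus 3 SD, cut at about 22% in these data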;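 also: 0% = DMSO only wells and the 100% control is not disclosed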
Target sequence (Q00G26 whole entry, looked up): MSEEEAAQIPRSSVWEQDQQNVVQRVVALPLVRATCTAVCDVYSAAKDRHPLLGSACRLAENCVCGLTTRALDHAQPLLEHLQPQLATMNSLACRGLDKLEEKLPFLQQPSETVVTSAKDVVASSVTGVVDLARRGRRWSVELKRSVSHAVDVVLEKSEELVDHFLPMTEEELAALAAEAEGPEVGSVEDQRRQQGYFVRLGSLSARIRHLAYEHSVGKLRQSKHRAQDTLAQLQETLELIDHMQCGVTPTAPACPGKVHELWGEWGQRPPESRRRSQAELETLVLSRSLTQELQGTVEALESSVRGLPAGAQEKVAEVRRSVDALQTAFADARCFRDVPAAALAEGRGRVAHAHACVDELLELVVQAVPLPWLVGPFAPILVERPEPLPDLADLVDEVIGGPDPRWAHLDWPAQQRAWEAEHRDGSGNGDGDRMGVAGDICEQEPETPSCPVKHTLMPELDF
Target sequence (Q8WTS1 whole entry, looked up): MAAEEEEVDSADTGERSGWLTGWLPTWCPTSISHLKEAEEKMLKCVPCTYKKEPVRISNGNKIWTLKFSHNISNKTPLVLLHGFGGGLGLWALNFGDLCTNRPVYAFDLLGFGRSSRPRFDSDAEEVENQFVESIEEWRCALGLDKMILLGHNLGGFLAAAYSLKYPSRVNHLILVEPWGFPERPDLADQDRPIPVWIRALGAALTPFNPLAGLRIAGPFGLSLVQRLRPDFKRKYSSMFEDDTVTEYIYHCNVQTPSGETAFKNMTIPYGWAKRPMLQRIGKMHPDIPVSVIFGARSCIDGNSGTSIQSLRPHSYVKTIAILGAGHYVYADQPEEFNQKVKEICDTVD
Peg3 promoter: Peg3 promoter-driven luciferase inhibitors, primary screen, cell-based, HeLa, luciferase luminescence | HeLa PEG-Prom luciferase reporter, overnight | 360,000 compounds, 1.7% hits | inhibition, % at 20 µM;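 active = inhibition of at least 50% at 20 µM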
CF NFkB inh: inhibitors of PAF-induced NF-kB signaling, primary screen, cell-based, GFP fluorescence, uHTS. KKLEB NF-kB-GFP reporter, GFP fluorescence overnight. inhibition, % at 5 µM. 360,000 compounds, 0.86% hits. AID 588850, 2011;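 active = at least 50% inhibition at 5 µM, scaled per plate between neutral and stimulator controls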;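 also: PAF is a Pseudomonas aeruginosa culture filtrate used as stimulus; plate controls were PAF-stimulated DMSO wells for no effect and unstimulated DMSO wells for full effect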
Mdm2 MdmX conf: retested Mdm2-MdmX interaction blockers, confirmation, cell-based, luminescence, single concentration, set 2; inhibition, % at 8 µM; SaOS-2 split-luciferase Mdm2/MdmX complementation; shares compounds with HIF-2a inh; 740 compounds, 99% hits;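 active = mean inhibition of the luminescence signal across two replicates at or above 26 percent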
HIF-2a inh conf: HIF-2a reporter inhibitor retest, confirmation, luminescence, 786-0 RCC cells | shares compounds with HIF-2a inh | HIF-2a luciferase reporter luminescence, overnight | inhibition, % at 18.8 µM | 1,800 compounds, 56% hits | AID 651580, 2012;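 active = mean inhibition across four replicates of at least 40 percent at the single tested concentration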
HIF-1a counter: HIF-1a luciferase reporter signal reduction – MiaPaCa-2 cells, single concentration, counter-screen for HIF-2a inhibitor project, confirmation. shares compounds with HIF-2a inh. MiaPaCa-2 HIF-1a luciferase reporter, desferoxamine, overnight. inhibition, % at 18.8 µM. 1,800 compounds, 72% hits. AID 651589, 2012;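 active = mean inhibition of the reporter signal across four replicates at the single tested dose of 50% or more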
Active calls of the source: *.

Results for O=C(Nc1ccc(-c2ccco2)cc1)C1CCCN(Cc2ccc(CO)o2)C1 (stereo not given) ?
MITF TRPM1 inh: 0; KKLEB tox: 11; HIF-2a inh: -31; ABHD5 PLIN5 PPI: 12; Peg3 promoter: -9; CF NFkB inh: 12

Results for COc1ccc(CN(CCC(c2ccccc2)c2ccc(OC(C)C)cc2)C(=O)CCl)cc1OC (stereo not given) ?
MITF TRPM1 inh: 106*; KKLEB tox: -85*; HIF-2a inh: 96*; ABHD5 PLIN5 PPI: 17; Peg3 promoter: 106*; CF NFkB inh: 81*; Mdm2 MdmX conf: 103*

Results for Cc1ccc(SC2=C(N(C)C)C(=O)c3ccccc3C2=O)cc1 ?
MITF TRPM1 inh: 11; KKLEB tox: 0; HIF-2a inh: -43; ABHD5 PLIN5 PPI: -8; Peg3 promoter: 0; CF NFkB inh: 18

How did Cc1ccc(S(=O)(=O)N(C)C)cc1NC(=O)CSc1nc2ncc(Cl)cc2[nH]1 do in these assays?
MITF TRPM1 inh: 5; KKLEB tox: -8; HIF-2a inh: -3; ABHD5 PLIN5 PPI: 8; Peg3 promoter: 9; CF NFkB inh: 24

Results for CCC(=O)NC(c1cc(Cl)c2cccnc2c1O)C(C)C (stereo not given) ?
MITF TRPM1 inh: 38; KKLEB tox: 7; HIF-2a inh: 16; ABHD5 PLIN5 PPI: -6; Peg3 promoter: 35; CF NFkB inh: 1

Results for COC(=O)COc1ccc(/C=N/NC(=O)CN(c2ccccc2OC)S(=O)(=O)c2ccccc2)cc1 ?
MITF TRPM1 inh: 8; KKLEB tox: 0; HIF-2a inh: 57*; ABHD5 PLIN5 PPI: 7; Peg3 promoter: 18; CF NFkB inh: 20; HIF-2a inh conf: 74*; HIF-1a counter: 57*

What do the screens show for `O=C(CCl)N(Cc1ccccc1)c1ccccc1`?
MITF TRPM1 inh: 29; KKLEB tox: -46; HIF-2a inh: 28; ABHD5 PLIN5 PPI: 1; Peg3 promoter: 40; CF NFkB inh: 70*; Mdm2 MdmX conf: 103*

Results for COc1nn(-c2ccccc2)c(=O)c(Cl)c1Cl ?
MITF TRPM1 inh: 84*; KKLEB tox: -66*; HIF-2a inh: 93*; ABHD5 PLIN5 PPI: 9; Peg3 promoter: 105*; CF NFkB inh: 91*; HIF-2a inh conf: 65*; HIF-1a counter: 106*

Results for O=C(CCl)NC1(C(=O)O)CCCC1 ?
KKLEB tox: 3; HIF-2a inh: -9; ABHD5 PLIN5 PPI: -1; Peg3 promoter: -4; CF NFkB inh: -20

What do the screens show for `COc1cc(C2CC(c3cccs3)=NN2C(=O)CCl)ccc1OC(F)F` (stereo not given)?
MITF TRPM1 inh: 65*; KKLEB tox: -88*; HIF-2a inh: 38; ABHD5 PLIN5 PPI: 8; Peg3 promoter: 109*; CF NFkB inh: 104*; Mdm2 MdmX conf: 103*

How did COc1ccc(S(=O)(=O)N(C)c2ccc(C(=O)Nc3cccnc3)cc2)cc1OC do in these assays?
MITF TRPM1 inh: -14; KKLEB tox: -13; HIF-2a inh: 17; ABHD5 PLIN5 PPI: -3; Peg3 promoter: 10; CF NFkB inh: 42

How did COc1ccc(CCNC(=O)CN2C(=O)COc3ccc(S(=O)(=O)N4CCCC4)cc32)c(OC)c1 do in these assays?
MITF TRPM1 inh: 4; KKLEB tox: 2; HIF-2a inh: 1; ABHD5 PLIN5 PPI: 9; Peg3 promoter: 12; CF NFkB inh: 2

How did CCN(CC)c1ccc(NC(=O)CCCCC(=O)Nc2ccc(N(CC)CC)cc2)cc1 do in these assays?
MITF TRPM1 inh: 29; KKLEB tox: -6; HIF-2a inh: 65*; ABHD5 PLIN5 PPI: 4; Peg3 promoter: 12; CF NFkB inh: -4; HIF-2a inh conf: 66*; HIF-1a counter: 49

How did COc1ccccc1NC(=O)CN1CCC(c2nc3ccc(C)cc3[nH]2)CC1 do in these assays?
MITF TRPM1 inh: -10; KKLEB tox: -7; HIF-2a inh: 30; ABHD5 PLIN5 PPI: -3; Peg3 promoter: 14; CF NFkB inh: 17

Results for COc1ccc(OC)c2sc(N(CCN(C)C)C(=O)/C=C/c3cccs3)nc12 ?
MITF TRPM1 inh: 67*; KKLEB tox: -98*; HIF-2a inh: 78*; ABHD5 PLIN5 PPI: 22*; Peg3 promoter: 104*; CF NFkB inh: 68*; HIF-2a inh conf: 18; HIF-1a counter: 72*

How did Cc1ccc(NC2=C(Cl)C(=O)OC2NC(=O)c2ccccc2)cc1 (stereo not given) do in these assays?
MITF TRPM1 inh: -2; KKLEB tox: 0; HIF-2a inh: 15; ABHD5 PLIN5 PPI: -6; Peg3 promoter: 16; CF NFkB inh: -2

What do the screens show for `Cc1cc(NC(=O)c2ccccc2)c(Cl)cc1N`?
MITF TRPM1 inh: 26; KKLEB tox: 5; HIF-2a inh: 69*; ABHD5 PLIN5 PPI: 7; Peg3 promoter: -31; CF NFkB inh: -8; HIF-2a inh conf: 84*; HIF-1a counter: 59*

Results for Cc1ccc(-n2ncc(-c3n[nH]c(=S)o3)c2N)cc1C ?
KKLEB tox: 4; HIF-2a inh: -36; ABHD5 PLIN5 PPI: -7; Peg3 promoter: -18; CF NFkB inh: -2

What do the screens show for `Nc1ccc(-c2nc3c(Cl)cc(N)cc3[nH]2)cc1`?
MITF TRPM1 inh: 76*; KKLEB tox: -4; HIF-2a inh: 88*; ABHD5 PLIN5 PPI: 3; Peg3 promoter: 12; CF NFkB inh: -5; HIF-2a inh conf: 96*; HIF-1a counter: 85*

What do the screens show for `O=C(CN1C(=O)c2ccccc2S1(=O)=O)c1ccc(F)cc1`?
MITF TRPM1 inh: 39; KKLEB tox: 8; HIF-2a inh: 57*; ABHD5 PLIN5 PPI: -7; Peg3 promoter: 58*; CF NFkB inh: -14; HIF-2a inh conf: 64*; HIF-1a counter: 59*

Screens as filed in PubChem.
